Screening results from PubChem.
PfHsp90 yeast 2: inhibits growth of yeast expressing Plasmodium falciparum Hsp90. S. cerevisiae expressing PfHsp90, BacTiter-Glo ATP, 48 h; yeast lacking PDR1 and PDR3 efflux regulators. inhibition, % at 9.4 µM. actives 0.32% (n = 310,000);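 active means every replicate shows inhibition above about 80%, whatever the replicate mean, limit read from the data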;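 further: 0% = DMSO neutral controls and 100% = 20 µM radicicol positive controls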
TIM10 inh: growth inhibitors of TIM10 yeast strain | S. cerevisiae TIM10 strain growth, BacTiter-Glo luminescence, 24 h | inhibition, % at 10 µM | actives 1.4% (n = 330,000);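 active means inhibition of 40% or more at the single tested concentration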;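 further: wild-type TIM10 isogenic control strain grown at permissive 25 °C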
SKKanGAS inh: SKKanGAS growth inhibition. S. pyogenes SKKanGAS, kanamycin growth, BacTiter-Glo, 6 h. AID 1662. actives 1.3% (n = 300,000). inhibition, % at 7.5 µM;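 active means mean replicate score, as percent of positive control median, at least 50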;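 further: strain carries kanamycin resistance gene driven by streptokinase promoter and grows in 40 µg/ml kanamycin; loss of luminescence reflects streptokinase promoter inhibition or plain growth inhibition; 0% = median of DMSO wells and 100% = positive control at its reference dose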
NALP1 yeast inh: NALP1 inhibition. actives 0.61% (n = 280,000). AID 2071. inhibition, % at 10 µM. S. cerevisiae NALP1/ASC/caspase-1 growth, X-gal OD620, 72 h; in the data active means inhibition mostly above about 24%, no sharp cut-off; inactive means mostly below about 32%
tim23-1 inh: tim23-1 yeast growth inhibition | actives 1.3% (n = 330,000) | AID 463212 | inhibition, % at 20 µM | S. cerevisiae tim23-1 growth, BacTiter-Glo luminescence, 24 h;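 active means growth inhibition of the mutant yeast at or above 50%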;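 further: temperature-sensitive mutant grown at 25 °C; plate controls were DMSO-treated mutant yeast for no effect and medium wells lacking yeast for full effect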
tim10-1 inh: inhibits growth of tim10-1 mutant yeast | inhibition, % at 20 µM | S. cerevisiae tim10-1 ts strain growth, BacTiter-Glo, 24 h | actives 2.2% (n = 330,000) | AID 463190;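 active means inhibition of at least 40%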;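 further: mutant grown at 25 °C; 0% = DMSO wells with yeast and 100% = wells holding no yeast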
tim23-1 conf: tim23-1 yeast growth inhibition, confirmed; shares compounds with tim23-1 inh; S. cerevisiae tim23-1 growth, BacTiter-Glo luminescence, 24 h; inhibition, % at 20 µM; actives 83% (n = 4,400);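 active means inhibition above about 39% in either of two replicate wells at 20 µM, limit read from the data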;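 further: temperature-sensitive tim23-1 mutant grown at 25 °C; 0% = DMSO wells with yeast and 100% = medium wells without yeast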
* = called active by the depositor; ? = inconclusive; · = no result given; + = active, no number. An excerpt weighted towards active compounds, which were near 4.8% of everything screened.

SMILES	PfHsp90 yeast 2	TIM10 inh	SKKanGAS inh	NALP1 yeast inh	tim23-1 inh	tim10-1 inh	tim23-1 conf
O=C1/C(=C/c2cccs2)COc2ccccc21	-5	33	6	37	58*	28	58*
O=C(N/N=C/c1coc2ccc(Cl)cc2c1=O)c1cc(O)cc(O)c1	9	7	6	-8	72*	16	70*
COc1ccc2c(c1)[C@H]1[C@H](CO2)[C@H](c2ccccc2)[C@]2(C)C(=O)Nc3ccc(C)cc3C(=O)N12	+	12	·	·	51*	21	43*
c1ccc2c(N3CCCCC3)nc(N3CCCC3)nc2c1	·	-12	13	3	1	4	·
O=[N+]([O-])c1ccccc1/C=N/n1c(C2CCCCC2)n[nH]c1=S	21	37	-7	3	59*	40	48*
COc1ccc(-n2cnc3cc(NCc4ccccn4)ccc32)cc1	18	23	-2	-7	12	-16	·
Cc1ccc(-c2nc(Nc3ccc(O)cc3)c3ccccc3n2)cc1	-11	27	3	30	74*	14	44*
CCn1c(O)c(/C=N/NC(=O)c2ccncc2)c(=O)n(CC)c1=S	-38	·	0	4	·	·	·
O=C(Nc1ccc(Cl)c(NC(=O)c2cccs2)c1)c1ccco1	16	10	-5	-20	55*	27	48*
CC1(C)CC(=O)C=C(c2cccc(Cl)c2O)C1	-9	17	·	·	59*	-1	53*
Cc1ccc(NC(=O)c2cccc3c2C(=O)N(C2CCCCC2)C3)c(C)c1	6	14	5	15	1	10	·
Cc1cccc(Nc2nc(N)c([N+](=O)[O-])c(N3CCCC(C)C3)n2)c1 (stereo unspecified)	104*	-46	22	33	50*	23	20
O=c1[nH]c2ccccc2c2oc(CCl)nc12	24	30	2	29	42	21	·
O=S1(=O)N[C@@H](Cc2ccccc2)COc2cc(Br)ccc21	11	3	·	·	70*	26	42*
O=C(NC(=S)Nc1ccccc1)c1cccs1	-11	1	1	25	38	19	·
Cc1nnc(Sc2cc(NCCCO)c([N+](=O)[O-])c3nonc23)s1	-5	·	?	2	·	·	·
COc1ccc(Oc2ccc3c(C(F)(F)F)cc(C(F)(F)F)nc3n2)cc1	-13	5	-5	-10	28	23	·
CN1CCN(c2ccccc2NC(=O)c2ccc(Br)o2)CC1	13	-23	1	12	-4	-4	·
COC(c1ccccc1)c1nnc(CCC(=O)NCCCc2ccccc2)o1 (stereo unspecified)	-26	-10	-8	13	13	8	·
CC1(C)OC(=O)C(=Cc2ccc[nH]2)C(=O)O1	12	5	-2	19	76*	12	53*
CNC(=O)c1cc2cc(OC)ccc2n1CCN(C)C	-30	-2	1	-4	11	0	·
Cc1cccc(C)c1Nc1nnc(SCC(=O)c2ccc(Br)s2)s1	-10	36	16	33	52*	39	61*
Cc1ccc(C(CNS(=O)(=O)c2ccc(Cl)cc2)N2CCN(C)CC2)cc1 (stereo unspecified)	0	3	42	·	14	7	·
COc1ccccc1/C=C/C(=O)OCC(=O)c1c(N)n(C)c(=O)n(C)c1=O	11	-8	6	20	95*	8	0
O=C(CC12CC3CC(CC(C3)C1)C2)N/N=C/c1ccc([N+](=O)[O-])o1	-20	36	-16	42	57*	38	37
SMILES	PfHsp90 yeast 2	TIM10 inh	SKKanGAS inh	NALP1 yeast inh	tim23-1 inh	tim10-1 inh	tim23-1 conf
COc1ccccc1-c1sc2ccccc2c1-c1ccc(O)cc1	114*	33	·	·	55*	-19	4
CC1CCCN(S(=O)(=O)c2ccc3[nH]c4c(c3c2)CCCC4)C1 (stereo unspecified)	30	33	0	15	56*	32	56*
CC(C)(C)NC(=O)C12CCC(C)(c3nc4ccccc4nc31)C2(C)C (stereo unspecified)	·	38	4	-6	53*	39	37
O=C(/C=C/c1c[nH]c2ccccc12)c1cccc2ccccc12	4	37	28	15	54*	25	62*
CCOC(=O)c1[nH]c2ccccc2c1NC(=O)c1ccc(S(=O)(=O)N2CCOCC2)cc1	-14	1	1	28	13	4	·
CCCCCn1c(SCC(=O)CC(=O)OCC)nc2cc(C(=O)N3CCC(C(N)=O)CC3)ccc2c1=O	-16	1	5	5	7	16	·
C/C(=C\C(=O)OCC(=O)NCc1ccccc1)C(=O)OCC(=O)NCc1ccccc1	15	0	-6	6	-8	17	·
CCCN(CCC)C(=O)CC(c1ccc(F)cc1)c1ccco1 (stereo unspecified)	-7	26	4	-30	35	31	·
CC(=S)/C=C1\Sc2ccccc2N1C	-8	19	0	4	26	29	·
Fc1ccc(CSc2nc3ccccc3[nH]2)c2ccccc12	-44	39	50*	9	56*	32	55*
Oc1ccc(Cl)cc1CNCc1ccc(F)c(F)c1	-28	12	·	·	53*	6	37
CC(=O)Nc1ccc(S(=O)(=O)N(Cc2cccnc2)Cc2cc3ccc(C)cc3[nH]c2=O)cc1	-2	14	1	17	52*	38	53*
CCOc1ccccc1C(=O)N1c2ccccc2Sc2ccccc21	-3	18	-11	-22	51*	29	42*
COc1ccc(O)c(C(=O)CC(=O)c2ccc(F)cc2)c1	-11	16	14	5	33	-36	·
CCC(=O)OC1CC(C)N(C(=O)c2ccccc2)c2ccc(C)cc21 (stereo unspecified)	12	17	-8	-57	12	22	·
Cc1cccc(NC(=S)NCCC(c2ccccc2)c2ccccc2)c1	-14	31	11	9	30	28	·
O=C1OC(c2ccc(Cl)cc2)=N/C1=C\C=C\c1ccco1	14	24	-2	-3	44	14	·
CC(C)Cn1c(/C=C/c2ccccc2)nc2ccccc21	-10	39	-1	34	56*	39	46*
COc1cccc(/C=C/C(=O)c2ccc3c(c2)OCO3)c1OC	2	33	·	·	53*	26	54*
Cc1cccc(N2C(=O)/C(=C\c3ccc(C(=O)O)cc3)c3ccccc3C2=O)c1	·	22	-7	4	56*	31	22
CCc1cc2c3c(c1)C(C)CC(C)(C)N3C(=O)/C2=C1\SC(=O)NC1=O (stereo unspecified)	20	18	26	-4	59*	23	50*
COc1cc(/C=C2\SC(=Nc3ccccc3)NC2=O)cc(Cl)c1O	-9	4	27	3	-9	-18	·
COc1ccc(C/C(N)=N/OC(=O)Cc2ccccc2)cc1OC	9	-2	0	2	16	16	·
COc1ccc(Oc2cccc(Cl)c2CNC(=O)CSCC(=O)O)cc1	-7	-17	-14	14	2	7	·
